Out of some 340,000 compounds screened, about 1,400 (0.41%) were called active. A call without a number means that no potency is given here. Roughly 4% stayed inconclusive and do not appear here. Calls come from the whole dose curve; cell line not stated here. This excerpt belongs to a sample that is enriched for actives.
Potency is the fitted concentration of half-maximal effect.

This assay can be described thus: qHTS for Antagonists of gsp, the Etiologic Mutation Responsible for Fibrous Dysplasia/McCune-Albright Syndrome: qHTS. Note: nearly all actives have a fitted effect of over 65% in size. To be noted: gsp-mutant cells, cAMP HTRF, 30 min; series mostly up to 76.9 µM. In short, it runs like this:
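HTRF cAMP measurement after 30 min RT detection following 30 min, 37C compound treatment alongside […] (added as 300 uM solution) in G418-selected cells seeded at 2000/well and grown 16–24 h.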
On to `Cn1nccc1CNC(=O)c1ccnn1C`, for which the Potency entry is “inactive”.

Regarding `Cc1ccnc(NS(=O)(=O)c2ccc(NC(=O)c3oc4ccc(F)cc4c3C)cc2)n1`, the Potency was 22.4 µM (active).

For `O=C(CCl)NNc1nc(-c2ccccc2)c2cc(Cl)ccc2n1`, the Potency result is “inactive”.

Regarding `Cc1cccc(CSc2nnc(Cn3c(=O)sc4ccccc43)n2C)c1`, the Potency result is “inactive”.

In the case of `CC(=O)OC1CCC2(C)C(=CCC3C4CC(=O)N(O)C(=O)C4(C)CCC32)C1` (stereo unspecified), the Potency entry was “inactive”.

As to `O=C1NC(c2ccccc2)Cc2ccncc21` (stereo unspecified), the Potency entry was “inactive”.

As to `CC1C(C)N(C(=O)CCl)c2ccccc2N1C(=O)CCl` (stereo unspecified), the Potency entry is “inactive”.

As to `CC(=O)Oc1ccc(OC(C)=O)c2c1C1C=CC2CC1`, the Potency entry is “inactive”.

Take `CSCCC(NC(=O)COc1ccccc1)C(=O)N1CCN(c2cccc(C(F)(F)F)c2)CC1` (stereo unspecified): the Potency result was “inactive”.

Take `CC(Nc1ccc([N+](=O)[O-])cc1[N+](=O)[O-])c1ccccc1` (stereo unspecified): the Potency entry is “inactive”.

For `NC(=O)C1(Nc2ccccc2Cl)CCCC1`, the Potency result was “inactive”.

Turning to `Cc1nn(-c2ncccn2)c2c1C(=O)CC(C)(C)C2Br` (stereo unspecified), the Potency result was “inactive”.

On to `Cc1cccc(NC(=O)c2nc(S(=O)(=O)Cc3ccccc3)ncc2Cl)c1`, for which the Potency result was “inactive”.

On to `CCOC(=O)N1CCN(C(=O)CN(c2ccc(C)c(C)c2)S(=O)(=O)c2ccccc2)CC1`, for which the Potency result is “inactive”.

As for `COc1ccc(N=C2C=CC(=O)O2)cc1`, the Potency result was “inactive”.

For `O=C(O)c1ccc(Cn2cnc3c(=S)nc[nH]c32)cc1`, the Potency result is “inactive”.

As for `Fc1ccccc1/C=N/n1c(-c2cccnc2)n[nH]c1=S`, the Potency was 28.2 µM (active).

Turning to `Cc1cc2ccccn2c1C(=O)c1cccc(S(=O)(=O)N2CCOCC2)c1`, the Potency was 31.6 µM (active).

Turning to `COC(=O)CC(CC(=O)OC)n1cccc1`, the Potency result is “inactive”.

Regarding `COc1ccc(CNCCCNCc2ccc(OC)c(OC)c2)cc1OC`, the Potency entry is “inactive”.

Take `CSc1ncc(Cl)c(C(=O)Nc2cc(C)ccc2C)n1`: the Potency entry is “inactive”.

On to `O=C(Nc1cccc(Br)c1)C1CC(=O)N(C2CCCC2)C1` (stereo unspecified), for which the Potency result was “inactive”.

Consider `COc1ccc2nc(N3C(=O)C(O)=C(C(=O)c4ccco4)C3c3ccco3)sc2c1` (stereo unspecified), for which the Potency entry was “inactive”.

With `O=C(O)c1ccccc1NC(=O)c1ccccc1-c1ccccc1C(=O)O`, the Potency entry was “inactive”.

With `COc1ccc(CCN2CC(C(=O)OCC(=O)NCc3ccccc3Cl)CC2=O)cc1OC` (stereo unspecified), the Potency result was “inactive”.

On to `O=C(c1cccc(F)c1)N1CCN(c2ccc([N+](=O)[O-])c3cccnc23)CC1`, for which the Potency was 39.8 µM (active).

Take `CN(C)/N=C/c1cc(Cl)cc([N+](=O)[O-])c1O`: the Potency entry is “inactive”.

As to `O=C(NN=Cc1ccccc1O)NN=Cc1ccccc1O`, the Potency result is “inactive”.

On to `O=C(CCc1ccccc1)Nc1ncc([N+](=O)[O-])s1`, for which the Potency result is “inactive”.

As for `N=C1C(c2nc3ccccc3s2)=C(O)CN1NC(=O)c1ccc([N+](=O)[O-])cc1`, the Potency result was “inactive”.

Consider `CCCNC(=O)CCn1nc(-c2ccccc2)c2ccccc2c1=O`, for which the Potency entry is “inactive”.

With `O=C(NNC1CC(=O)N(c2cccc(Cl)c2)C1=O)c1cccnc1` (stereo unspecified), the Potency entry is “inactive”.

Turning to `Oc1cccc(C2c3[nH]c4ccccc4c3CCN2Cc2cnn(-c3ccccc3)c2)c1` (stereo unspecified), the Potency entry is “inactive”.

For the compound `O=C(NCCc1ccccc1)c1cccc(NC(=O)c2ccccc2)c1`, the Potency result was “inactive”.

Consider `CCOC(=O)c1ccccc1NC(=O)CSc1nc2c(sc(=S)n2CC)c(=O)[nH]1`, for which the Potency result was “inactive”.

On to `CC(=O)N1CCCc2cc(S(=O)(=O)N3CCCC(C(=O)NCc4ccc(Cl)cc4)C3)ccc21` (stereo unspecified), for which the Potency result was “inactive”.

Turning to `Cc1ccc2oc(=O)ccc2c1`, the Potency entry is “inactive”.

In the case of `Cc1ccc(S(=O)(=O)CC(=O)Nc2nnc(C)s2)cc1`, the Potency entry was “inactive”.

As for `O=C(OC12CC3CC(CC(C3)C1)C2)c1ccc(NCc2cc(O)ccc2O)cc1`, the Potency entry was “inactive”.

As for `C=CCCC(=O)N1C[C@H]2CON(C)[C@H]2C[C@H]1c1cccc(Nc2ccccc2)c1`, the Potency result is “inactive”.

For `Cc1ccc(C)c(S(=O)(=O)N2CCN(CC(=O)Nc3ccc([N+](=O)[O-])cc3)CC2)c1`, the Potency result is “inactive”.

For `O=S(=O)(c1ccc(NC(=S)NN=C(C2CC2)C2CC2)cc1)N1CCOCC1`, the Potency result is “inactive”.

Turning to `O=C(Cc1ccc([N+](=O)[O-])cc1)NCCc1ccc2c(c1)OCO2`, the Potency result was “inactive”.

On to `O=C(NC1=CC(=O)c2ccccc2C1=O)c1ccccc1`, for which the Potency entry is “inactive”.

On to `Cc1nc(Nc2ccccc2C)c2cnn(C)c2n1`, for which the Potency entry was “inactive”.

Consider `O=c1ccn([C@@H]2O[C@H](CNS(=O)(=O)c3cc4ccccc4s3)[C@@H](O)[C@H]2O)c(=O)[nH]1`, for which the Potency entry was “inactive”.

As to `Cc1ccc(C)c(OCCC(=O)Nc2cccc(S(=O)(=O)N3CCCC3)c2)c1`, the Potency entry is “inactive”.

On to `O=C1CC(c2ccccc2)C(=O)N2C(=O)CC(c3ccccc3)C(=O)N12` (stereo unspecified), for which the Potency result is “inactive”.

For `O=[N+]([O-])c1ccccc1/C=N/n1c(COc2ccccc2)n[nH]c1=S`, the Potency result is “inactive”.

Consider `COC(C[C@@H](O)C[C@H](O)[C@H](C)OCc1ccccc1)OC`, for which the Potency is 50.1 µM (active).

As for `O=C(CC(=O)c1cccnc1)c1ccccc1`, the Potency result was “inactive”.

Turning to `O=C(CCNC(=O)c1ccccc1)Nc1nc2ccccc2s1`, the Potency result is “inactive”.

On to `CN(C(=O)c1ccc(NC(=O)Cc2cccc(NC(=O)C3CCN(C(=O)c4ccccc4)CC3)c2)cc1)C1CC1`, for which the Potency result is “inactive”.

Take `O=C(COc1ccc(Cl)cc1[N+](=O)[O-])N1CCCCC1`: the Potency result was “inactive”.

Turning to `Cc1[nH]n(-c2cccc(Cl)c2)c(=O)c1-c1ccc(Cl)cc1`, the Potency is 28.2 µM (active).

For `COc1ccc(/C=C2/CCCc3ccccc3C2=O)cc1`, the Potency entry is “inactive”.

With `Cc1nn2cc(-c3ccc(Cl)cc3)cnc2c1Br`, the Potency is 8.91 µM (active).

Turning to `Cc1cc(NC(=O)COn2nnc3ccccc32)no1`, the Potency entry was “inactive”.

For the compound `Cc1cccc(N=Nc2c(C)[nH]n(-c3ccccc3)c2=O)c1`, the Potency result was “inactive”.

Regarding `CCOC(=O)C1CCCN(C(=O)CN(c2ccc(OC)cc2)S(=O)(=O)c2c(C)noc2C)C1` (stereo unspecified), the Potency result was “inactive”.

For `O=S(=O)(O)c1cc2onnc2c2ccccc12`, the Potency entry is “inactive”.

For `COc1ccc(-c2nc(CCNC(=O)c3ccc(Br)o3)cs2)cc1`, the Potency was 44.7 µM (active).

As for `COc1ccc(-c2onc(C)c2-c2ccc3c(c2)OCCO3)c(O)c1`, the Potency entry is “inactive”.

For `Cc1ccc(-c2nn(-c3ccccc3)cc2/C=C2\SC(=S)N(CCCCCC(=O)O)C2=O)o1`, the Potency was 15.8 µM (active).

With `CC(C)Cn1cnc2c(SCc3ccc(Cl)cc3)nc(N)nc21`, the Potency result is “inactive”.

`Cc1nn(-c2ccc([N+](=O)[O-])cc2)c(N)c1-c1ccccc1`: the Potency entry was “inactive”.

In the case of `O=[N+]([O-])c1ccc(N=NNc2ccc([N+](=O)[O-])cc2)cc1`, the Potency result is “inactive”.

On to `Cc1cc(NC(=O)COc2ccc([N+](=O)[O-])cc2)no1`, for which the Potency result was “inactive”.

Turning to `CCCc1cc(=O)n2[nH]c(C)c(-c3ccc(Cl)cc3)c2n1`, the Potency entry was “inactive”.

Take `CC(C)OC(=O)c1ccc(NCc2cc(O)ccc2O)cc1Cl`: the Potency result is “inactive”.

Turning to `Cc1nn(Cc2ccc(F)cc2)c(C)c1NC(=O)c1noc2c1CCc1ccccc1-2`, the Potency is 35.5 µM (active).

Take `O=C(CC(O)(C(F)(F)F)C(F)(F)F)Nc1ccc(Cl)c(Cl)c1`: the Potency is 7.08 µM (active).

Consider `O=C(Nc1ncc([N+](=O)[O-])s1)C1COc2ccccc2O1` (stereo unspecified), for which the Potency is 39.8 µM (active).

In the case of `Cc1sc2ncnc(N3CCC(C(=O)Nc4ccc(F)cc4Cl)CC3)c2c1C`, the Potency was 39.8 µM (active).

For the compound `COc1ccc(-c2ccc3c(c2)C2CC3CCN2CCC#N)cc1` (stereo unspecified), the Potency result is “inactive”.

Turning to `COc1ccc2sc(-c3ccc(N(C)C)cc3)c(C#CCO)c2c1`, the Potency entry is “inactive”.

As for `COc1ccccc1CNC(=O)CCn1c(=O)sc2ccccc21`, the Potency entry was “inactive”.

Take `COc1ccc(-c2oc3ncn(Cc4ccco4)c(=N)c3c2-c2ccc(OC)cc2)cc1`: the Potency was 50.1 µM (active).

Turning to `O=C(Nc1nc(-c2ccc3c(c2)OCO3)cs1)c1ccncc1`, the Potency was 39.8 µM (active).

As for `COc1ccc2sc(-c3ccc(N(C)C)cc3)c(-c3ccc4cc[nH]c4c3)c2c1`, the Potency result is “inactive”.

Regarding `O=C(NCc1cccc(C(F)(F)F)c1)c1cccc(S(=O)(=O)N2CCN(Cc3ccccc3)CC2)c1`, the Potency result was “inactive”.

In the case of `COc1ccc(-c2sc3ccc(OC)cc3c2C#Cc2ccccn2)cc1`, the Potency is 28.2 µM (active).

In the case of `Cc1cc(N2C(=O)C(=O)/C(=C(/O)c3ccccc3)C2c2cccc(Br)c2)no1` (stereo unspecified), the Potency result is “inactive”.

On to `COc1ccc(C2c3[nH]c4ccccc4c3CCN2CCCn2cccn2)cc1C` (stereo unspecified), for which the Potency entry is “inactive”.

Consider `CCSc1nsc(NC(=O)Nc2ccccc2OC)n1`, for which the Potency result was “inactive”.

`COc1cccc(CNS(=O)(=O)c2ccc3c(c2)CC(C)N3C(C)=O)c1` (stereo unspecified): the Potency result is “inactive”.

Turning to `COc1ccc(CNC(=O)CN2C(=O)c3ccccc3S2(=O)=O)cc1`, the Potency entry was “inactive”.

Take `O=C(NC(Nc1nc2ccc([N+](=O)[O-])cc2s1)(C(F)(F)F)C(F)(F)F)c1ccccc1`: the Potency was 3.98 µM (active).

Regarding `CCN(CC)C(=O)c1sc(NC(=O)c2ccco2)c(C#N)c1C`, the Potency result was “inactive”.

As to `Cc1ccc(C(=O)O)c(NC=O)c1OCc1ccccc1`, the Potency result was “inactive”.

`CN(CCO)S(=O)(=O)c1ccc2c(c1)C(=O)c1cc(S(=O)(=O)N(C)CCO)ccc1-2`: the Potency is 8.91 µM (active).

For the compound `Cc1ccc(C)c(S(=O)(=O)N(C)c2ccc(OC(=O)C3CCN(C(=O)c4ccc(F)cc4)CC3)cc2)c1`, the Potency result is “inactive”.

Turning to `Cc1ccc(CSc2nc(-c3ccccc3)c(C#N)c(=O)[nH]2)cc1`, the Potency result was “inactive”.

`CCOc1cc(C(=O)N(Cc2ccccc2)c2ccc(C)cc2)ccc1OCC(=O)N1CCOCC1`: the Potency entry is “inactive”.

`COc1ccc(C(CNC(=O)c2cc(S(=O)(=O)Nc3cccc(C)c3)ccc2C)N2CCCC2)cc1` (stereo unspecified): the Potency entry is “inactive”.

Take `CC(=O)c1cccc(NC(=S)N2CCCC2)c1`: the Potency entry was “inactive”.

`Cc1ccc(C2=Nc3c(ccc4ccccc34)C(c3ccncc3)=NN2)cc1`: the Potency was 31.6 µM (active).

On to `COc1ccc(Cn2cc(CN3CCS(=O)(=O)N(Cc4ccc(-c5cccc(Cl)c5)cc4)C(C)C3=O)nn2)cc1` (stereo unspecified), for which the Potency entry is “inactive”.

With `O=C(O)c1ccc(S(=O)(=O)c2ccccc2)s1`, the Potency entry was “inactive”.

Take `Cc1ccc(NC(=O)Nc2nnc(-c3ccncc3)s2)cc1`: the Potency is 50.1 µM (active).

In the case of `Cc1cc(N2C(=O)C(=O)/C(=C(/O)c3ccc(Cl)cc3)C2c2cccc(Br)c2)no1` (stereo unspecified), the Potency result is “inactive”.

For the compound `CCSc1nsc(NC(=O)Nc2cccc(C(C)=O)c2)n1`, the Potency was 25.1 µM (active).

On to `CC(NC(=O)CCC(=O)N1CCN(S(=O)(=O)c2ccc(Cl)cc2)CC1)c1ccccc1` (stereo unspecified), for which the Potency entry was “inactive”.

On to `COC(C[C@@H](O)C[C@@H](O)[C@H](C)OCc1ccccc1)OC`, for which the Potency result was “inactive”.

Consider `CCC1([N+](=O)[O-])COC(c2ccc(C)cc2)OC1` (stereo unspecified), for which the Potency result is “inactive”.

`COC(=O)c1ccc(COc2ccc(/C=C/C(=O)c3ccc(OC)c(CSCC(=O)O)c3)cc2OC)cc1`: the Potency is 39.8 µM (active).

These data come from PubChem BioAssay AID624288 (National Center for Advancing Translational Sciences (NCATS), 2012).
